Active and inactive are the calls of the source.
Experiments:
Albumin (Bos taurus) = Albumin (Bos taurus) (UniProt P02769); test: bovine serum albumin binders on microarray, profiling panel, artefact control for SMM control protein annotation, biochemical, small-molecule microarray, Alexa647 label, 635/667 nm fluorescence (AID 1118); conditions: BSA-A647 binding, fluorescence 635 nm, higher = more signal;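 further: score merges 667 nm emission intensity and signal-to-noise per printed compound spot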
Chain of Albumin (Bos taurus) (P02769 whole entry, looked up): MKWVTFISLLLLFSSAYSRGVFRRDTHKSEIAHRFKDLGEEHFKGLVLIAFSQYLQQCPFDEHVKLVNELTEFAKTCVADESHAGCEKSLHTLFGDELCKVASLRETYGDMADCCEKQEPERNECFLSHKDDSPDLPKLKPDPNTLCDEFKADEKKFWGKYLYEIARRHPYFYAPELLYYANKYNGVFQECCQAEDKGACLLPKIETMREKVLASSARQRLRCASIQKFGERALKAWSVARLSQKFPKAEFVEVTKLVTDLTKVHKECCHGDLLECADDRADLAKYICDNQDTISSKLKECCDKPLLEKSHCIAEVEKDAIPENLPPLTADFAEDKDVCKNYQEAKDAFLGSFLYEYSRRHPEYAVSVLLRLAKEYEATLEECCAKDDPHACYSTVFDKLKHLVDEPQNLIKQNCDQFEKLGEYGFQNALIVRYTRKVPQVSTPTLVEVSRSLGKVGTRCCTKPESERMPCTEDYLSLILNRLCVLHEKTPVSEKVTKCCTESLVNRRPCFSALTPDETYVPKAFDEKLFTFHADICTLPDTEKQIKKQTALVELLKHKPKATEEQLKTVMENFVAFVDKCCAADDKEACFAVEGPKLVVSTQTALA

[1] = small-molecule microarray binders of probe aXIP, primary screen, biochemical, NeuroSMM set, 635/667 nm fluorescence (AID 1119); conditions: higher = more signal, called active from +8 up or from −8 down;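 further: probe is the protein aXip251-270 applied at 1 µg/mL to compound-printed slides; binding of probe to printed compounds measured as 667 nm fluorescence plus signal to noise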
[2] = small-molecule binders of probe aNOTCH3, primary screen, biochemical, small-molecule microarray, 635/667 nm fluorescence (AID 1120); conditions: higher = more signal;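 further: probe is a biotin-tagged antibody raised against NOTCH3 rather than NOTCH3 protein; score merges spot fluorescence near 667 nm with spot signal to noise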
[3] = small-molecule binders of probe aNOTCH2, primary screen, biochemical, small-molecule microarray, 635/667 nm fluorescence (AID 1121); conditions: higher = more signal;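 further: score merges feature fluorescence read at 667 nm with its signal to noise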
[4] = target: Carbonic anhydrase 2 (Homo sapiens) (UniProt P00918); test: CAII small-molecule binders, profiling panel, biochemical, small-molecule microarray, Alexa647-labelled CAII (AID 1122); conditions: CAII-A647 binding fluorescence, higher = more signal
[5] = COS7 lysate on small-molecule microarray, probe aHis, 635 nm (AID 1123); conditions: COS7 cell lysate, fluorescence, higher = more signal;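 further: z-score combines 667nm fluorescence intensity with signal-to-noise per printed compound spot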
[6] = compound binding in COS7 lysate, probe aLAP1, primary screen, cell lysate, small-molecule microarray (AID 1124); conditions: probe aLAP1, fluorescence, higher = more signal;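 further: lysate comes from COS7 cells expressing LAP1 and is applied at 0.3 µg/mL; score merges spot fluorescence near 667 nm with signal-to-noise over triplicate slides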
Sam68 (KHDRBS1) = test: Sam68 small-molecule binders, primary screen, biochemical, small-molecule microarray, 635 nm fluorescence (AID 1125); conditions: small-molecule microarray binding, higher = more signal;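 further: score merges 667 nm channel intensity with signal to noise over triplicate slides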
[7] = system: Chordin-like protein 2 (CHRDL2); test: CHRDL2 small-molecule binders, primary screen, biochemical, small-molecule microarray, 635 nm fluorescence (AID 1126); conditions: small-molecule microarray binding, fluorescence 635 nm; higher = more signal;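 further: printed compound slides probed with Chrdl2 protein at 4 µg/mL for 1 h at 4 C; score merges 667 nm emission intensity with signal to noise over three replicate slides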
[8] = target: Concanavalin-A (Canavalia ensiformis) (UniProt P02866); test: ConA small-molecule binders, primary screen, artefact control for SMM control protein annotation, biochemical, small-molecule microarray, Alexa647 label, 635 nm (AID 1127); conditions: ConA-A647 binding fluorescence, higher = more signal;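 further: z combines 667 nm emission intensity with signal-to-noise across three replicate slides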
Chain of Concanavalin-A (Canavalia ensiformis) (P02866 whole entry, looked up): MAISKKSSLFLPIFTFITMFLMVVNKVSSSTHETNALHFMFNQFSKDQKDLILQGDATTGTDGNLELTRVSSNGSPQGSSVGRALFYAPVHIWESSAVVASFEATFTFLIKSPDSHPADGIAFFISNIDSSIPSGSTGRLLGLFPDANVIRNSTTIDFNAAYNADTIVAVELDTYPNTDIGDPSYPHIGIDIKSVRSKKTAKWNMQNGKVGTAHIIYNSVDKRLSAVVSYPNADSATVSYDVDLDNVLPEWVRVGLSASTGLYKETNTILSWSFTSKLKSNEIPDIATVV

[9] = anti-His antibody binders, primary screen, artefact control for SMM control protein annotation, biochemical, small-molecule microarray, 635 nm fluorescence (AID 1128); conditions: anti-His Alexa647 antibody binding, higher = more signal;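 further: score merges feature fluorescence with signal-to-noise for each printed compound spot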
[10] = system: Human papillomavirus type 1a E7 protein (residues 1-88); test: HPV1a E7 small-molecule binders, primary screen, biochemical, small-molecule microarray, residues 1-88, 635 nm (AID 1129); conditions: small-molecule microarray binding, fluorescence 635 nm; higher = more signal
[11] = target: Focal adhesion kinase 1 (Homo sapiens) (UniProt Q05397); test: small-molecule microarray binders of FAK, primary screen, biochemical, 635/667 nm fluorescence, BSA, DTT (AID 1130); conditions: PTK2 binding, 635 nm fluorescence, higher = more signal;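 further: composite of spot emission at 667 nm and signal to noise over triplicate slides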
Chain of Focal adhesion kinase 1 (Homo sapiens) (Q05397 whole entry, looked up): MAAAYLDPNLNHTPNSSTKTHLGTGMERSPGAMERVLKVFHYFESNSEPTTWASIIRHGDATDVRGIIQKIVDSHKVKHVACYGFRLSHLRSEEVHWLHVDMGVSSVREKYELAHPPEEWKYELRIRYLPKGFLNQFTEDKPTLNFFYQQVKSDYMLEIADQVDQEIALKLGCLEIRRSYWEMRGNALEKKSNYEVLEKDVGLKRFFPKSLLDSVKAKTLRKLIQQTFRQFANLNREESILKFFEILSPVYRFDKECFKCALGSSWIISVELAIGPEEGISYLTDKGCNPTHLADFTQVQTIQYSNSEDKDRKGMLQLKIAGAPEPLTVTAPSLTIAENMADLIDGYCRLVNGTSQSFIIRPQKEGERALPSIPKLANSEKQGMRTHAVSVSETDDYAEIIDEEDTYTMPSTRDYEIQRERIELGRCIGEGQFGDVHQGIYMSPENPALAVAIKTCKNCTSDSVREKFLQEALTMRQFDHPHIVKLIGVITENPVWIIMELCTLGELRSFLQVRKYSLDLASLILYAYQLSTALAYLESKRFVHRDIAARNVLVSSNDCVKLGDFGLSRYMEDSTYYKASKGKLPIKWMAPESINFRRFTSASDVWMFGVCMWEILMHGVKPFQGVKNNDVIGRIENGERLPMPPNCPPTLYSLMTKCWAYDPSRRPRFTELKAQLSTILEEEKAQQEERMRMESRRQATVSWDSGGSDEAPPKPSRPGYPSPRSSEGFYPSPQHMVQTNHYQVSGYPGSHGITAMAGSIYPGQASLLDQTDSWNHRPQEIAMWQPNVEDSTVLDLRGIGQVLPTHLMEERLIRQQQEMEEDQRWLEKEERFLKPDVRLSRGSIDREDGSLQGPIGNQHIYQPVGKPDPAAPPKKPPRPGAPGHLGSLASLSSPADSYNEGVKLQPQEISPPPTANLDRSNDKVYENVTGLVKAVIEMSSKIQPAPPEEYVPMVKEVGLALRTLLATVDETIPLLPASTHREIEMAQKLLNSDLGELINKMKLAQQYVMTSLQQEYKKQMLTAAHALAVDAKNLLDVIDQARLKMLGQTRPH

[12] = system: Fibrinogen (Alexa647-labelled); test: fibrinogen binders on compound microarrays, profiling panel, artefact control for SMM control-protein annotation, biochemical, small-molecule microarray, 635/667 nm fluorescence (AID 1131); conditions: fibrinogen-A647 binding fluorescence, higher = more signal;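 further: z-score merges 667 nm fluorescence with per-spot signal-to-noise over triplicate slides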
[13] = target: Follistatin (Homo sapiens) (UniProt P19883); test: follistatin binders on small-molecule microarrays, primary screen, biochemical, small-molecule microarray, 635/667 nm fluorescence (AID 1132); conditions: FST binding, 635 nm fluorescence, higher = more signal
Chain of Follistatin (Homo sapiens) (P19883 whole entry, looked up): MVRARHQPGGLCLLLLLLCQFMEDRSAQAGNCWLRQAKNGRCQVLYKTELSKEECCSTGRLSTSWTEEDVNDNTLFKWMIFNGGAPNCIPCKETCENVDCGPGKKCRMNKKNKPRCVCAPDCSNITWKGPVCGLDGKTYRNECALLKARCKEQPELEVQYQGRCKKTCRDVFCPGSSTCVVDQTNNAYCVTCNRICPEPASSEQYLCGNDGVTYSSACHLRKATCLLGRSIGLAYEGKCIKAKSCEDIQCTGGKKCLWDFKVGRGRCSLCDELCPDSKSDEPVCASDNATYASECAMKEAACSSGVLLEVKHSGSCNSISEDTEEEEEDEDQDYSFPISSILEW

[14] = target: Fibroblast growth factor 2 (Homo sapiens) (UniProt P09038); test: FGF2 binders on small-molecule microarrays, primary screen, biochemical, small-molecule microarray, 635/667 nm fluorescence (AID 1133); conditions: small-molecule microarray binding, FGF2, fluorescence 635/667; higher = more signal
Chain of Fibroblast growth factor 2 (Homo sapiens) (P09038 whole entry, looked up): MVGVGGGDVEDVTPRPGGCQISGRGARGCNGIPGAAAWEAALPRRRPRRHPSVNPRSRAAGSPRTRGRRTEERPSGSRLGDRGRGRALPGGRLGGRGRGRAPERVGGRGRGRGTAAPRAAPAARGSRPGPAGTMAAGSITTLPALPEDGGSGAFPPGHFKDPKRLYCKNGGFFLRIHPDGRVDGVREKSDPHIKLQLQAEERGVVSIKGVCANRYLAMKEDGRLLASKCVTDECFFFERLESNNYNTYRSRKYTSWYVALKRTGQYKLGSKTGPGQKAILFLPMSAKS

[15] = mitochondrial membrane potential change in A549 cells, profiling panel, cell-based, JC-1 fluorescence, basal, 24 h, 100 nL (AID 1138); conditions: higher = more signal;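 further: A549 lung adenocarcinoma cells under basal conditions with no added stimulus; test concentration not given here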
Lefty1 = Lefty1 binders on small-molecule microarrays, primary screen, biochemical, small-molecule microarray, 635/667 nm fluorescence (AID 1139); conditions: small-molecule microarray binding, fluorescence 635/667; higher = more signal
[16] = system: wheat germ agglutinin (Triticum aestivum), Alexa647-labelled; test: wheat germ agglutinin binders on compound microarrays, profiling panel, artefact control for SMM control-protein annotation, biochemical, small-molecule microarray, 635/667 nm fluorescence (AID 1140); conditions: WGA-A647 binding, 635 nm fluorescence, higher = more signal;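 further: score merges 667 nm feature emission with signal to noise over triplicate slides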
[17] = target: Luciferin 4-monooxygenase (Photinus pyralis) (UniProt P08659); test: firefly luciferase enzyme inhibitors, primary screen, biochemical, luminescence, purified enzyme, 2006 set (AID 1141); conditions: SteadyGlo luminescence, 30 min, higher = more signal, called active from +8 up or from −8 down;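 further: cell-free assay with purified firefly luciferase at 100 ng per well in PBS; test concentration not given here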
Chain of Luciferin 4-monooxygenase (Photinus pyralis) (P08659 whole entry, looked up): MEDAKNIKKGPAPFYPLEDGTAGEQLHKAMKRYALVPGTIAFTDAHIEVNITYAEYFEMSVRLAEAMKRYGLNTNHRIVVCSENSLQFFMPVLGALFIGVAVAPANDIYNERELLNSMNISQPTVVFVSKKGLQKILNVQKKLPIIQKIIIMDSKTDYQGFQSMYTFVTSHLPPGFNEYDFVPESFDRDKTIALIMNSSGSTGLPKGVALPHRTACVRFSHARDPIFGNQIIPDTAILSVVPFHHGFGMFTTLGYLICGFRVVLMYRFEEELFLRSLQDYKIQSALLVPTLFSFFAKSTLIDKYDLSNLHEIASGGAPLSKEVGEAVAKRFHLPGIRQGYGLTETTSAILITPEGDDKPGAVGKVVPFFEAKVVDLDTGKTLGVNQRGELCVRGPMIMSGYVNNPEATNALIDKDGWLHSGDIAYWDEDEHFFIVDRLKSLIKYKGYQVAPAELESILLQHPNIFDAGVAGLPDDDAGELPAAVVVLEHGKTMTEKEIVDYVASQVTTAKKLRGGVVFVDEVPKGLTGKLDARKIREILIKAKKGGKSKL

| Structure (SMILES) | composite z-score (Albumin (Bos taurus)) | composite Z-score [1] | composite z-score [2] | composite z-score [3] | composite z-score [4] | composite z-score [5] | composite z-score [6] | composite z-score (Sam68 (KHDRBS1)) | composite z-score [7] | composite z-score [8] | composite z-score [9] | composite z-score [10] | composite z-score [11] | composite z-score [12] | composite z-score [13] | composite z-score [14] | z-score [15] | composite z-score (Lefty1) | composite z-score [16] | z-score [17] |
| --- | --- | --- | --- | --- | --- | --- | --- | --- | --- | --- | --- | --- | --- | --- | --- | --- | --- | --- | --- | --- |
| CCOc1ccc(N2C(=O)CSC2c2cccc([N+](=O)[O-])c2)cc1 (stereo not given) | 0.954 | 0.625 (inactive) | 0.133 | -0.14 | 0.36 | 1.63 | 0.181 | 0.829 | 0.428 | 0.789 | 0.798 | 0.636 | 0.65 | 0.71 | 0.0936 | 0.176 | 0.56 | -0.157 | 1.09 | 0.8 (inactive) |
| CCCC(=O)N(CCc1c[nH]c2ccccc12)[C@@H]1CC(C(=O)NCCO)=C[C@H](Oc2c(I)cc(CO)cc2OC)[C@H]1O | 0.0754 | -0.471 (inactive) | -0.0962 | -0.085 | 0.723 | 0.532 | -0.107 | 0.195 | 0.144 | 0.314 | -0.156 | -0.064 | -0.185 | -1.04 | 0.0919 | 0.289 | 1.13 | 0.0596 | 0.302 | -0.437 (inactive) |
| C=CCOC(=O)[C@H]1[C@@H]2C(=O)O[C@@H](c3ccccc3)[C@@H](c3ccccc3)N2[C@@H](c2ccc(OCCOC(=O)[C@H]3C[C@H]4C(=O)N[C@@H](CCCCN(C)C)C(=O)N4[C@H]3c3cccc(OCCO)c3)cc2)[C@]12C(=O)Nc1ccc(I)cc12 | -0.427 | 0.715 (inactive) | 0.0306 | -0.154 | 0.228 | 0.986 | -0.0143 | 1.3 | 1.39 | 1.12 | 0.977 | 1.18 | 0.205 | 0.571 | 1.35 | 1.36 | -1.66 | 1.6 | 0.705 | -0.49 (inactive) |
| CC(C)C(=C=CC[C@H](O)c1ccc(CO)o1)CCO | 0.906 | 0.304 (inactive) | -0.111 | -0.148 | 0.756 | 0.514 | 0.792 | 0.856 | 0.0622 | 0.828 | 0.748 | 0.679 | 0.217 | 0.0411 | 1.01 | 0.489 | -0.589 | 1.37 | 0.383 | -0.751 (inactive) |
| C=CC[C@@]1(C(=O)N2CCCCC2)N=C(c2ccc(OCCCO)cc2)O[C@@H]1c1ccccc1CN=[N+]=[N-] | 0.866 | -0.166 (inactive) | 0.244 | -0.0505 | 0.671 | 3.13 | 1.06 | 1.29 | -0.602 | 1.04 | 2.75 | 1.27 | 0.398 | 1.02 | 1.37 | 0.288 | -0.0114 | 0.484 | 0.768 | -1.37 (inactive) |
| CCOC(=O)C1=CCC(c2ccc(F)cc2)N(S(=O)(=O)c2ccc(C)cc2)C1 (stereo not given) | 0.569 | -0.297 (inactive) | 0.0351 | -0.113 | 0.397 | 0.75 | 0.552 | 0.376 | 0.563 | 0.221 | -0.596 | 0.818 | 1.52 | 0.265 | 0.345 | -0.287 | -0.231 | 0.471 | 0.764 | 1.4 (inactive) |
| CC(C)Cc1ccc(CN2CC[C@@H](N)C2)cc1 | -0.275 | -0.536 (inactive) | -0.152 | -0.205 | -0.501 | -0.304 | -0.485 | -1.62 | -0.629 | -0.732 | -0.273 | -1.63 | -0.0574 | -0.0978 | -0.304 | -0.847 | 1.85 | 0.0735 | -0.314 | 0.824 (inactive) |
| COC(=O)[C@H](Cc1ccccc1)N[C@H](/C=C/C1CC1)[C@@H](O)Cc1ccccc1 | -0.115 | 0.448 (inactive) | 0.392 | -0.193 | -0.36 | 0.369 | -0.309 | -0.56 | -0.318 | -0.811 | -0.174 | -0.688 | -0.295 | -1.05 | 0.395 | 0.123 | -0.0444 | -0.0264 | 0.0999 | 0.723 (inactive) |
| COC(=O)C(CC#Cc1ccc2c(c1)[C@]1(C(=O)N2)[C@H](c2ccc(O)cc2)N2[C@H](c3ccccc3)[C@H](c3ccccc3)OC(=O)[C@H]2[C@@H]1C(=O)N1CCN(c2ncccn2)CC1)C(=O)OC | 0.518 | 0.471 (inactive) | 0.166 | 0.0669 | 0.476 | 2.47 | 0.415 | 1.28 | 0.0801 | 1.11 | 3.29 | 1.23 | 0.809 | 0.975 | 0.771 | 0.208 | -0.35 | 0.162 | 1.2 | -0.078 (inactive) |
| C=CCN1C(=O)[C@]2(O[C@H](CCO)[C@@H]([Si](C)(C)c3ccc(OC)cc3)[C@@H]2C)c2cc(N(C=O)c3ccccc3)ccc21 | 0.0925 | 0.111 (inactive) | -0.0967 | -0.0315 | 0.561 | 0.225 | 0.398 | 0.518 | -0.0095 | 0.497 | 0.896 | 0.823 | -0.0453 | -0.16 | -0.193 | -0.129 | -1.08 | 0.148 | 0.792 | -0.914 (inactive) |
| O=C1C2C=CC(C(O)COCc3ccccc3)N(Nc3ccc([N+](=O)[O-])cc3)C2C(=O)N1c1ccccc1 (stereo not given) | 0.734 | 0.845 (inactive) | 0.271 | 0.0449 | 0.766 | 2.9 | 0.143 | 1.31 | 0.412 | 0.519 | 1.55 | 1.25 | 1.19 | 0.983 | 1.13 | 0.119 | -0.738 | 0.638 | 0.955 | 1.54 (inactive) |

— PubChem BioAssay
